Akt phos inh – Akt phosphorylation inhibition; hit rate 0.32% among 360,000; activity change, % for hits at 50 µM; Neuro2A IGF-stimulated pAkt S473 HTRF, 20 min; active compounds read low; AID 651550; in the data active means activity change below about -80%; inconclusive means mostly about -51% to -80%
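Single-point screen (50 µM final compound) in Neuro2A cells stimulated 20 min with 6 nM IGF at 37 deg C. After lysis, Ser473-phosphorylated Akt read by HTRF (ex 330 nm, em 615/665 nm) as the 665/615 ratio.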
KCNH2 3.1 inh – KCNH2 3.1 (human) potassium channel inhibition; AID 720553; activity change, % (tested at about 1.8 µM); hit rate 0.95% among 340,000; U2OS KCNH2 3.1, thallium flux FluxOr; active compounds read low;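 active means maximum activity change below -70%; inconclusive means maximum activity change from -70% to -50%; inactive means maximum activity change above -50%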;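 further: thallium influx rate constant from kinetic fluorescence after stimulation buffer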
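FluxOr-based Tl+ influx in U2OS cells transduced with KCNH2 3.1 virus; rate constants normalized to DMSO controls.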
RXFP1 antagonist – RXFP1 (human) relaxin receptor antagonism; Q9HBX9; HEK293-RXFP1, relaxin-stimulated cAMP HTRF, 30 min; active compounds read low; activity change, negative = inhibition, % at 57.5 µM; hit rate 0.59% among 350,000; AID 1259400;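 active means activity change of -60% or lower, but not beyond a set lower limit; inconclusive means change between -60% and -40%, or beyond the set limit; inactive means change above -40%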
Target sequence (Q9HBX9 whole entry, looked up): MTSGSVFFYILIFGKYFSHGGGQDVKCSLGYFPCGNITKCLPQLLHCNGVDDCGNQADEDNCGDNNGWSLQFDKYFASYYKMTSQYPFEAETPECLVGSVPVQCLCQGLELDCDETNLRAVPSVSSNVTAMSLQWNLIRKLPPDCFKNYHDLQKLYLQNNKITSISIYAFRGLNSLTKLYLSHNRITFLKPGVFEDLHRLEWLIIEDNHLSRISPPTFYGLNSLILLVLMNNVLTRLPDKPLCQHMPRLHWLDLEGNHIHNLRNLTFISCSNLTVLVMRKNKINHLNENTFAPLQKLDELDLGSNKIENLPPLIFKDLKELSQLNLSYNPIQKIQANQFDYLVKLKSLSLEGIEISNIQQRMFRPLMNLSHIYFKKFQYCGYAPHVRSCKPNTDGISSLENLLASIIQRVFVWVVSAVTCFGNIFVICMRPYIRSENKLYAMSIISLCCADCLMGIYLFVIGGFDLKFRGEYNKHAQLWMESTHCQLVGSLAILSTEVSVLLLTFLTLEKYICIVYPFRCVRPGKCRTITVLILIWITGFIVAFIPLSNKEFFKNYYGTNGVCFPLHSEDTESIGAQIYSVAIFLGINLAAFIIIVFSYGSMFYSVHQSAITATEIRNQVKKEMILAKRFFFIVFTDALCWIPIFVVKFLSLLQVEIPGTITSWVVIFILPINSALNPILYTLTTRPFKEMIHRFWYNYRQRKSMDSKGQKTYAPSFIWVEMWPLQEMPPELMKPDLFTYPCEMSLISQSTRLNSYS
hERG WT inh – inhibitors of human wildtype KCNH2 potassium channel; Q12809; U2OS, BacMam KCNH2, thallium flux FluxOr; active compounds read low; activity change, % at 1.84 µM; hit rate 0.37% among 340,000;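 active means maximum activity change below -70%; inconclusive means maximum activity change between -70% and -50%; inactive means maximum activity change above -50%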
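U2OS cells transduced with wild-type KCNH2 virus are loaded with FluxOr dye for 45 min, and thallium flux is measured in kinetic reads before and after stimulation buffer. Rate constants are normalized to DMSO controls.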
RXFP1 agonist – RXFP1 (human) receptor agonism; HEK293T-RXFP1 cAMP TR-FRET, 30 min; response scale: percent of porcine relaxin response, buffer zero; Potency, µM (series often up to 57.5 µM), actives largely listed as activators; hit rate 0.3% among 370,000; AID 2676; active means well fitted activation curve with a large enough effect; inconclusive means small, poorly fitted or top-dose-only effect; further: nearly all actives have a fitted effect of over 60% in size
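cAMP rise read by TR-FRET after 30 min, 37C compound exposure (up to 58 uM) in RXFP1-transfected HEK293 cells with Ro 20174 present. EC50 from Hill-equation fits, with 29 nM porcine relaxin as 100% and buffer as basal.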
Of the large screens only hits and unclear results are named; the others gave an inactive call. In the library only some 1.7% were active in any assay of this set; here they are far more common.

COC(=O)c1c(NC(NC(=O)CC(C)C)C(Cl)(Cl)Cl)sc2c1CCC2 (stereo not drawn)	none (no result: RXFP1 antagonist)
O=C(NCc1nnc2c(C(F)(F)F)cc(Cl)cn12)c1cccnc1	RXFP1 agonist 15.8µM (no result: Akt phos inh)
CS(=O)(=O)N(Cc1ccco1)Cc1ccccc1Cl	none
Nc1ncnc2nn(C3OC(CO)C(O)C3O)nc12 (stereo not drawn)	none (no result: RXFP1 agonist)
O=C(c1ccco1)N1CCN=C1SCc1c(F)cccc1Cl	none
CCC(=O)NC(Nc1sc2c(c1C(=O)OC)CCC2)C(Cl)(Cl)Cl (stereo not drawn)	none (no result: RXFP1 antagonist)
CCOc1ncccc1C(=O)OCC(=O)Nc1cc(S(=O)(=O)N2CCOCC2)ccc1C	none
CCOc1ccc(S(=O)(=O)N(C)CC(=O)N2CCCC2)cc1	KCNH2 3.1 inh -99.6
C/C(=N\NC(=O)c1ccc(O)cc1)c1ccc(N2CCOCC2)cc1	none
CCC(C)(C(=O)NC1CCCCC1)N(C(=O)CNC(C)=O)c1c(C)n(C)n(-c2ccccc2)c1=O (stereo not drawn)	Akt phos inh -131.4%
CCCCn1ccnc1C	none
CCC(Cc1ccccc1)NC(=O)Cn1nc(C)n2c(cc3occc32)c1=O (stereo not drawn)	none (no result: Akt phos inh, KCNH2 3.1 inh, RXFP1 antagonist, hERG WT inh)
CCOc1ccccc1N1CCN(CC(=O)N(C2CCCC2)C2CCS(=O)(=O)C2)CC1 (stereo not drawn)	none
CCOC(=O)c1sc(=NC(=O)c2ccc(S(=O)(=O)N(C)c3ccccc3)cc2)n(C)c1C	RXFP1 agonist 4µM
CN1CCN(C(=O)CCn2nc(-c3ccccc3)c3ccccc3c2=O)CC1	none
Cc1ccc(Cl)cc1N1CCN(C(=O)c2cccn2-c2nnc(N3CCCCC3)s2)CC1	none (no result: Akt phos inh, KCNH2 3.1 inh, hERG WT inh)
Cc1ccc(C(c2nnnn2Cc2ccccc2)N2CCN(Cc3ccccc3)CC2)cc1 (stereo not drawn)	KCNH2 3.1 inh inconclusive, hERG WT inh -77.4
CCOc1ccc(OCC(=O)N2CCOCC2)cc1	Akt phos inh -98.5%
O=C(O)Cc1c(C(=O)O)nnn1-c1cccc(C(F)(F)F)c1	none
Cc1ccc(C(=O)N/C(=C\c2cccs2)C(=O)NCCCn2ccnc2)cc1C	KCNH2 3.1 inh inconclusive, hERG WT inh -75.5
CCN(CC)c1ccc(-c2c(C#N)c(N)nc(OC)c2C#N)cc1	KCNH2 3.1 inh -70.3, RXFP1 agonist inconclusive
Cc1ccc(-n2nnnc2-c2ccccc2)cc1	none
O=C(CCN1C(=O)c2ccccc2S1(=O)=O)Nc1ccc(F)c(F)c1F	RXFP1 antagonist -76
COc1ccc(OC)c(C(=O)NC(CC(N)=O)c2ccc(NCC3CC3)c([N+](=O)[O-])c2)c1 (stereo not drawn)	KCNH2 3.1 inh -121 (no result: RXFP1 antagonist)
O=c1c2c(n3cnnc3n1-c1ccccc1)-c1ccccc1CC21CCCCC1	Akt phos inh -113.7%
CCOc1ccc(S(=O)(=O)N(C)c2ccc(OCC(=O)N3CCOCC3)cc2)cc1	none
Cc1ccsc1C(=O)C1CCCN(Cc2cccn2-c2ccc(Cl)cn2)C1 (stereo not drawn)	hERG WT inh -107
O=C(Cn1nnc(-c2ccccc2)n1)N=Nc1c(O)[nH]c2ccccc12	Akt phos inh -105.1%
COc1ccccc1N(C)S(=O)(=O)c1ccc(Cl)c(C(=O)NC2=NCCS2)c1	KCNH2 3.1 inh -76
CC1(C)CC(=O)C2=C(C1)c1c(ccc3ccccc13)NC2c1ccc(C(=O)O)cc1 (stereo not drawn)	none
COC(=O)c1c(NC(NC(=O)C(C)C)C(Cl)(Cl)Cl)sc2c1CCC2 (stereo not drawn)	RXFP1 antagonist -60.4
O=[N+]([O-])c1ccc(Cc2ccc([N+](=O)[O-])cc2)cc1	none (no result: RXFP1 agonist)
Clc1ccc(-c2csc(NNC3=NCCCCC3)n2)cc1	Akt phos inh -111%
CCN(CC)C(=O)c1sc2c(c1C)c(=O)n(CCc1ccccc1)c(=O)n2Cc1cc(C)ccc1C	none (no result: Akt phos inh, KCNH2 3.1 inh, hERG WT inh)
COc1ccc(Cl)cc1S(=O)(=O)N1CCN(c2ccc(F)cc2)CC1	none
O=C1Nc2ccc(Br)cc2/C1=C/C(=O)c1ccc2c(c1)OCO2	RXFP1 antagonist -84.0
O=C(CCN1C(=O)c2ccccc2S1(=O)=O)Nc1ccc(F)cc1F	none
Cc1nn(-c2ccccc2)c(C)c1C(=O)OC(C)C(=O)Nc1ccc(C(N)=O)cc1 (stereo not drawn)	none (no result: RXFP1 agonist)
O=C(Nc1ccccc1)c1cccc(S(=O)(=O)NC2CCCC2)c1	none
CS(=O)(=O)Oc1ccc(Br)c2cccnc12	none

Bioassay records (PubChem BioAssay)
